PubChem BioAssay (Tox21)
Values joined by “and” are separate entries in the source; they are usually repeats but may differ in a detail not shown here. Equal values may be shown once. Records with an inconclusive call do not appear. Active and inactive are the calls of the source. Unless noted, calls come from the whole dose curve; as a rule, active = well fitted curve in the direction sought with a large enough effect in the repeat runs; inconclusive = weak or mixed curves; inactive = no such curve, though single readings can be large; an effect the other way counts as inactive or inconclusive.

What was measured:
[1] = qHTS assay to identify small molecule antagonists of the constitutive androstane receptor (CAR) signaling pathway - cell viability counter screen (AID 1224837); note: nearly all actives have a fitted effect of over 45% in size
How it was run: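 Counter screen run in HepG2-CYP2B6-hCAR cells: 4 hr settle, compound titration (15 concentrations) with 50 nM CITCO, 23 hr at 37 C/5% CO2, CellTiter-Fluor fluorescence.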

[2] = target: Nuclear receptor subfamily 1 group I member 3 (Homo sapiens) (UniProt Q14994); experiment: qHTS assay to identify small molecule antagonists of the constitutive androstane receptor (CAR) signaling pathway (AID 1224838); note: nearly all actives have a fitted effect of over 40% in size
How it was run: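 Cell line: HepG2 double-stable for hCAR and CYP2B6-2.2kb reporter. Agonist: CITCO, 50 nM final. Compounds: 15 concentrations, 24 h, 37 C. Detection: ONE-Glo luminescence.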

[3] = target: Nuclear receptor subfamily 1 group I member 3 (Homo sapiens) (UniProt Q14994); experiment: qHTS assay to identify small molecule agonists of the constitutive androstane receptor (CAR) signaling pathway (AID 1224839);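 note: HepG2 cells stably carrying human CAR and a CYP2B6 luciferase reporter; nearly all actives have a fitted effect of over 15% in size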
How it was run: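 HepG2 cells stably expressing hCAR and a CYP2B6-2.2kb luciferase reporter were treated with compounds at 15 concentrations plus 0.75 uM PK11195 (final) for 24 h at 37 C; luminescence was read after ONE-Glo addition.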

[4] = qHTS assay to identify small molecule antagonists of the estrogen related receptor signaling pathway with the pleiotropic PPARgamma coactivator (PGC) from Tox21 10K library - cell viability counter screen (AID 1224840; active = well fitted cell-killing curve with a large enough effect in the repeat runs, not every such curve was filed as active; note: nearly all actives have a fitted effect of over 40% in size)
How it was run: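 Following seeding of 2,000 PGC/ERR cells/well and 6 hours' incubation, test compounds were delivered in DMSO. The plates then sat 17.5 hours at 37 C before a fluorogenic live-cell protease reagent (CellTiter-Fluor) was read after 30 min.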

[5] = qHTS assay to identify small molecule antagonists of the estrogen related receptor signaling pathway with the pleiotropic PPARgamma coactivator (PGC) from Tox21 10K library (AID 1224841; call rule not given here; note: actives are mostly falling curves and most rising ones were filed inactive; nearly all actives have a fitted effect of over 50% in size)
How it was run: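 qHTS antagonist format: PGC/ERR cells, 2k/well, compound in DMSO by pin transfer after 6 h attachment, 18 h treatment at 37 C, One-Glo luminescence read at 30 min.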

[6] = qHTS assay to identify small molecule agonists of the estrogen related receptor signaling pathway with the pleiotropic PPARgamma coactivator (PGC) from Tox21 10K library (AID 1224842); note: nearly all actives have a fitted effect of over 15% in size
How it was run: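 PGC/ERR reporter cell line, 2,000 cells per well, incubated 6 h at 37 C before 23 nL compound in DMSO was added. After 18 h at 37 C, One-Glo luminescence read following 30 min at room temperature.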

[7] = target: Thyrotropin receptor (Homo sapiens) (UniProt P16473); experiment: qHTS assay to identify small molecule agonists of the thyroid stimulating hormone receptor (TSHR) signaling pathway (AID 1224843; calls by dose curve; note: nearly all actives have a fitted effect of over 45% in size)
How it was run: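 Steps: seed 800 TSHR-HEK293 cells per well; add test compound and hold 30 min at ambient temperature; dispense cAMP-d2 then anti-cAMP cryptate; incubate 1 h at ambient; measure fluorescence intensity.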

[8] = qHTS assay to identify small molecule agonists of the hypoxia (HIF-1) signaling pathway - cell viability counter screen (AID 1224844; calls by dose curve; note: nearly all actives have a fitted effect of over 50% in size)
How it was run: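 Cells (HRE-bla ME-180, 2,000 per well) sat 5 hrs at 37C, got compound for 17 hrs, were read for CCF4-AM FRET, and were finally lysed with CellTiter-Glo for a 30 min room-temperature luminescence read.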

[9] = qHTS assay to identify small molecule agonists of H2AX (AID 1224845; active = well fitted activation curve with a large enough effect in the signal ratio in the repeat runs, not every such curve was filed as active; the % refers to the signal ratio)
How it was run: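 Wild-type CHO-K1 cells, plated overnight, exposed 3hr at 37C to 15 concentrations (0.76% DMSO final). Lysed, then HTRF anti-pH2AX (S139) cryptate and anti-H2AX-d2 antibodies, 24 hr room temperature; 665/620 nm emission read.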

[10] = qHTS assay to identify small molecule agonists of H2AX - cell viability counter screen (AID 1224847; calls by dose curve; note: top concentration of the series differs between compounds; nearly all actives have a fitted effect of over 30% in size)
How it was run: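 Wild-type CHO-K1 cells (10% FBS medium) were plated overnight at 37C, exposed to compounds at 15 concentrations for 3 hr at 37C (0.76% DMSO final), and viability was read as CellTiter-Glo luminescence after 30 min at room temperature.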

[11] = qHTS assay to identify small molecule antagonists of the estrogen related receptor (ERR) signaling pathway from Tox21 library (AID 1224848); note: nearly all actives have a fitted effect of over 50% in size
How it was run: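 Luminescent reporter read-out (ONE-Glo) from NTP's ERR cell line after 18 h treatment at 37 C with DMSO-dissolved Tox21 compounds; cells pre-plated 6 h beforehand at 2,000 per well.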

[12] = qHTS assay to identify small molecule agonists of the estrogen related receptor (ERR) signaling pathway from Tox21 library (AID 1224849; calls by dose curve; note: nearly all actives have a fitted effect of over 15% in size); conditions: ERR reporter cell line, ONE-Glo luciferase, 18 h; at 92.4 µM (top of the series)
How it was run: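 Screening used an NTP-provided ERR luciferase cell line. Compounds in DMSO were added 6 h after seeding and left 18 h at 37 C before a 30 min ONE-Glo step and luminescence reading.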

[13] = qHTS RealTime-Glo MT Cell Viability Assay in HepG2 cells - 24 hour (AID 1224867); note: nearly all actives have a fitted effect of over 50% in size
How it was run: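 Cells + NanoLuc/prosubstrate dispensed (600 cells/well) → 5 h at 37 C/5% CO2 → compounds in DMSO transferred → 40 h incubation at 37 C, luminescence read at 0, 8, 16, 24, 32, 40 h.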

[14] = qHTS RealTime-Glo MT Cell Viability Assay in HEK293 cells - 32 hour (AID 1224868)
How it was run: (§1)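 Tox21 10K qHTS, HEK293, 600 cells/well, RealTime-Glo reagent co-dispensed with cells; 5 h preincubation, compound by pintool, 37 C, luminescence at 0–40 h.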

[15] = A CellTox Green Cytotoxicity Assay to monitor cytotoxicity in HEK293 cells - 0 hour (AID 1224869); note: nearly all actives have a fitted effect of over 50% in size
How it was run: (§2)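 Fluorescence intensity, read at 0, 8, 16, 24, 32 and 40 h of compound treatment, reflected dye binding to DNA of dead HEK293 cells; compounds (23 nL, DMSO) were added 5 h after plating cells with reagent.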

[16] = qHTS RealTime-Glo MT Cell Viability Assay in HepG2 cells - 40 hour (AID 1224870); note: nearly all actives have a fitted effect of over 50% in size
How it was run: (§3)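 HepG2 cells (600/well) mixed with RealTime-Glo MT reagent, settled 5 h at 37 C/5% CO2 before compound addition. Nonlytic NanoLuc luminescence from viable-cell prosubstrate reduction read repeatedly during 40 h treatment at 37 C.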

[17] = A CellTox Green Cytotoxicity Assay to monitor cytotoxicity in HEK293 cells - 40 hour (AID 1224871); note: nearly all actives have a fitted effect of over 45% in size
How it was run: as §2

[18] = qHTS RealTime-Glo MT Cell Viability Assay in HEK293 cells - 16 hour (AID 1224872)
How it was run: as §1

[19] = qHTS RealTime-Glo MT Cell Viability Assay in HepG2 cells - 8 hour (AID 1224873); note: nearly all actives have a fitted effect of over 55% in size
How it was run: as §3

[20] = qHTS assay to identify small molecule agonists of the hypoxia (HIF-1) signaling pathway (AID 1224846; active = well fitted activation curve with a large enough effect in the signal ratio in the repeat runs, not every such curve was filed as active; the % refers to the signal ratio)
How it was run: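 A low-serum medium (0.5% dialyzed FBS) holding 2,000 HRE-bla ME-180 cells per well is preincubated for 5 hrs, dosed with compounds by pintool, and kept a further 17 hrs at 37C, 5% CO2 before CCF4-AM FRET detection of beta-lactamase.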
% is set by controls: 0 for no effect and ±100 for the full control effect.

Sequence of Thyrotropin receptor (Homo sapiens) (P16473 whole entry, looked up): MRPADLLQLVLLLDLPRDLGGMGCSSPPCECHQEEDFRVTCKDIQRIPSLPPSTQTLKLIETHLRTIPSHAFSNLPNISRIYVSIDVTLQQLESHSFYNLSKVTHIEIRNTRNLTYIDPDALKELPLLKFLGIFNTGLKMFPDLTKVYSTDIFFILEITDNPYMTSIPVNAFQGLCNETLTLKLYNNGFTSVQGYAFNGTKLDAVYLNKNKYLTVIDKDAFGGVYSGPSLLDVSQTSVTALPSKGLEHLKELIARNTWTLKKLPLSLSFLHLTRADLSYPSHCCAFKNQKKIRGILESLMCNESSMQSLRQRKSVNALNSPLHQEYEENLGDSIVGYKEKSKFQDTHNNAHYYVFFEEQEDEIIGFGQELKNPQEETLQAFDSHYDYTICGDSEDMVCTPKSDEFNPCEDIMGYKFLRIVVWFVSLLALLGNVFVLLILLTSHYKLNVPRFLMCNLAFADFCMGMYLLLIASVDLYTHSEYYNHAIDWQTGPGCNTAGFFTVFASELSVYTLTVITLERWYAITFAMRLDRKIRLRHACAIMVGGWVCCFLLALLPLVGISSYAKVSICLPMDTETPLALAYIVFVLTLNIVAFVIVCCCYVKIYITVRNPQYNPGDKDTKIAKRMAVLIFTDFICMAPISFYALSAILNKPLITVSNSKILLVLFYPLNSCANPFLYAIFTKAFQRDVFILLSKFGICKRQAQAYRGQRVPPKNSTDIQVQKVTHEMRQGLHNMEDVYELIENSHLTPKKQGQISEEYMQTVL
Sequence of Nuclear receptor subfamily 1 group I member 3 (Homo sapiens) (Q14994 whole entry, looked up): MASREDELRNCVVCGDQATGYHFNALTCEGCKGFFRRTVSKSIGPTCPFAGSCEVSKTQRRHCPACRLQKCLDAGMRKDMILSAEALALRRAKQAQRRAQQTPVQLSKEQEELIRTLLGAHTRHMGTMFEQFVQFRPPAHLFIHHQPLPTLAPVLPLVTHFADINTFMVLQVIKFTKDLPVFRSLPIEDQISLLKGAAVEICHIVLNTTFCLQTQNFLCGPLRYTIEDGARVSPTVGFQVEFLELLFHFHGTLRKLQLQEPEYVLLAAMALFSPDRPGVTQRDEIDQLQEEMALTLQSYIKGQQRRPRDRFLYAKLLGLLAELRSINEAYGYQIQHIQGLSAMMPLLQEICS

COC(=O)NS(=O)(=O)c1ccc(N)cc1
inactive: Potency [1] | Potency [2] | Potency [3] | Potency [4] | Potency [5] | outcome [6] | Potency [7] | Potency [8] | Potency [9] | Potency [10] | Potency [11] | activity change, positive = activation [12] 6.12% and 0.416% | outcome [13] | Potency [14] | Potency [15] | outcome [16] | Potency [17] | outcome [18] | outcome [19]

CCOC(=O)c1ccccc1C(=O)OCC
inactive: Potency [1] | Potency [2] | Potency [3] | Potency [4] | Potency [5] | outcome [6] | Potency [8] | Potency [9] | outcome [20] | Potency [10] | Potency [11] | activity change, positive = activation [12] 2.2% and 2.35% | outcome [13] | Potency [14] | Potency [15] | Potency [17] | outcome [18] | outcome [19]

O=c1n(Cl)c(=O)n(Cl)c(=O)n1Cl
inactive: Potency [1] | Potency [2] | Potency [3] | Potency [4] | Potency [7] | Potency [8] | Potency [9] | outcome [20] | Potency [10] | outcome [13] | Potency [14] | Potency [15] | Potency [17] | outcome [18] | outcome [19]

CNC(=O)Oc1ccccc1OC(C)C
inactive: Potency [1] | Potency [2] | Potency [3] | Potency [4] | Potency [5] | outcome [6] | Potency [7] | Potency [8] | Potency [9] | outcome [20] | Potency [10] | Potency [11] | activity change, positive = activation [12] 0.314% | outcome [13] | Potency [14] | Potency [15] | outcome [16] | Potency [17] | outcome [18] | outcome [19]

CN(C)CCO
inactive: Potency [1] | Potency [2] | Potency [3] | Potency [4] | Potency [5] | outcome [6] | Potency [7] | Potency [8] | Potency [9] | outcome [20] | Potency [10] | Potency [11] | activity change, positive = activation [12] 0.0173% and 5.21% | outcome [13] | Potency [14] | Potency [15] | Potency [17] | outcome [18] | outcome [19]

Oc1ccccc1Cl
inactive: Potency [1] | Potency [2] | Potency [3] | Potency [4] | Potency [7] | Potency [8] | Potency [9] | outcome [20] | Potency [10] | outcome [13] | Potency [14] | Potency [15] | outcome [16] | Potency [17] | outcome [18] | outcome [19]

Clc1ccccc1Cl
inactive: Potency [1] | Potency [2] | Potency [3] | Potency [4] | Potency [7] | Potency [8] | Potency [9] | outcome [20] | Potency [10] | outcome [13] | Potency [14] | Potency [15] | Potency [17] | outcome [18] | outcome [19]

O=c1[nH]c2ccccc2c(=O)o1
inactive: Potency [1] | Potency [2] | Potency [3] | Potency [4] | Potency [7] | Potency [8] | Potency [9] | outcome [20] | Potency [10] | outcome [13] | Potency [14] | Potency [15] | Potency [17] | outcome [18] | outcome [19]
